Each structure is given as a SMILES string. “And” between values parts separate entries of the source, which are not always exact repeats. Equal values may be shown once. Records with an inconclusive call do not appear. The source made the active and inactive calls. The call rests on the fitted dose curve; in most records, active means well fitted activation curve with a large enough effect; inconclusive means small, poorly fitted or top-dose-only effect; inactive means flat fitted curve, though single readings scatter.
Potency means the concentration at half of the fitted maximal effect.

This assay in a line: qHTS assay for environmental chemicals that activate the Aryl hydrocarbon Receptor (AhR) signaling pathway (AID 651777). Further: nearly all actives have a fitted effect of over 15% in size. On activation: % of control where 0% means no effect. The note with it: 1A2-DRE human hepatoma cells, luciferase, 24 h; activation: stronger effect = higher value. The text has this: National Center for Advancing Translational Sciences [NCATS]
NIH Chemical Genomics Center [NCGC]
U.S. Environmental Protection Agency [EPA]
National Institutes of Environmental Health Sciences [NIEHS]
National Toxicology Program [NTP]
The Aryl hydrocarbon Receptor (AhR) plays a critical role in the development of cancer or neoplasm and its formation is most likely due to genetic mutations and the influence of environment. Exposure to environmental pollutants such as polycyclic aromatic hydrocarbons (PAH), their halogenated derivatives and heterocyclic amines causes the induction of phase I and II enzymes. The transcriptional activation of CYP1A2 is directly regulated by AhR.
A cell based assay (1A2-DRE cells, developed by Puracyp, Inc., CA) was used to assess the activation of AhR. Human hepatoma cells were stably transfected with the dioxin response element (DRE) and CYP1A2 promoter fused to a luciferase gene. Increased luciferase activity can be used to identify the compounds that cause the induction of CYP1A2 and AhR activation.
1,200 cells in 5 uL/well were dispensed into white wall/solid bottom 1536-well plates using a Multidrop Combi (Thermo Scientific) dispenser. Following transfer of 23 nL compound or DMSO vehicle by a pin tool, the plates were incubated 24 hr at 37 C and 5% CO2. 5 ul One-Glo (Promega) was then added to each well and following 30 min incubation at room temperature, luciferase activity was quantified on a ViewLux CCD-based plate reader.
(In qHTS, concentration-response curves come from the screen itself.)
Consider `c1cc(OCC2CO2)cc(OCC2CO2)c1` (centres undefined), for which the activation is 4% (inactive) and -2.73% (inactive).
For the compound `Cc1cc(O)c(C(C)(C)C)cc1Sc1cc(C(C)(C)C)c(O)cc1C`, the activation is -3.69% (inactive) and -11.4% (inactive).
Still for that read-out and setting: the result for `Cc1cccc(O)c1C` reads -0.837% (inactive).
With `C/C=C1\C(=O)C[C@H]2[C@@H]3CCC4=CC(=O)CC[C@]4(C)[C@H]3CC[C@]12C`, the activation is -0.115% (inactive).
As for `CCCCCC/C(C=O)=C\c1ccccc1`, the activation was -0.354% (inactive).
Regarding `O=C(OCC(COC(=O)c1ccccc1)(COC(=O)c1ccccc1)COC(=O)c1ccccc1)c1ccccc1`, the activation is -0.471% (inactive).
The same measure, in the same setting: as for `Cc1ccc(S(=O)(=O)Oc2ccc(N=Nc3ccc(-c4ccc(N=Nc5c(O)ccc6cc(S(=O)(=O)O)cc(S(=O)(=O)O)c56)c(C)c4)cc3C)cc2)cc1`, the figure is -2.33% (inactive).
Turning to `CCCCCCCC[N+](CCCCCCCC)(CCCCCCCC)CCCCCCCC`, the activation was -8.33% (inactive).
Take `C=CC(=O)OCC(CO)(COC(=O)C=C)COC(=O)C=C`: the activation is 2.52% (inactive) and -1.81% (inactive).
For `c1ccc2c(c1)-c1cccc3c1c-2cc1ccccc13`, the Potency was 7.08 µM (active).
`Cc1cc(C(C)(C)CC(C)(C)C)ccc1OCCOCC[N+](C)(C)Cc1ccccc1`: the activation was 0.146% (inactive).
As for `C=CC(=O)OCCOCCOC(=O)C=C`, the activation is 2.82% (inactive).
Consider `CO[C@H]1/C=C/O[C@@]2(C)Oc3c(C)c(O)c4c(O)c(c5c(c4c3C2=O)NC2(CCN(CC(C)C)CC2)N=5)=NC(=O)/C(C)=C\C=C\[C@H](C)[C@H](O)[C@@H](C)[C@@H](O)[C@@H](C)[C@H](OC(C)=O)[C@@H]1C`, for which the activation is -1.73% (inactive).
For the compound `CC1(C)CCC(C)(C)c2cc(C(=O)Nc3ccc(C(=O)O)cc3)ccc21`, the activation was -0.1% (inactive).
As to `CNc1ccc(O)cc1`, the activation was 7.98% (inactive).
On to `CCC(C)Nc1ccc(NC(C)CC)cc1` (centres undefined), for which the activation was -3.51% (inactive).
Turning to `O=C1OC2(c3cc(Br)c(O)c(Br)c3Oc3c2cc(Br)c(O)c3Br)c2c(Cl)c(Cl)c(Cl)c(Cl)c21`, the activation is -2.87% (inactive).
For the compound `CN1[C@H]2CC(OC(=O)[C@H](CO)c3ccccc3)C[C@H]1[C@H]1O[C@H]12` (some centres undefined), the activation was -0.0972% (inactive) and -0.778% (inactive).
In the case of `CN(C)c1ccc(C2(c3ccc(N(C)C)cc3)OC(=O)c3cc(N(C)C)ccc32)cc1`, the activation is -0.148% (inactive).
As to `ClC1=C(Cl)C(Cl)(Cl)C(Cl)=C1Cl`, the activation is 0.158% (inactive) and 0.426% (inactive).
Turning to `CC/C(=C(\c1ccccc1)c1ccc(OCCN(C)C)cc1)c1ccc(O)cc1`, the activation was -5.29% (inactive).
Consider `CC(=O)Nc1ccc(C(=O)CCl)cc1`, for which the activation was 3.94% (inactive).
Take `CC1CCC(C(C)C)C(O)C1` (centres undefined): the activation was -1.72% (inactive).
Regarding `O=C1OC(O)C(C(Cl)Cl)=C1Cl` (centres undefined), the activation was -0.209% (inactive).

Values taken from PubChem BioAssay (NCATS).
